Screening data as filed in PubChem.
Only some compounds are listed: those with a hit (about 19% of all), similar ones and a draw of the others.
DT40 TDP1 CPT = growth inhibition of DT40 Tdp1-/-;hTDP1 cells with camptothecin (screen for TDP1 inhibitors); chicken DT40 Tdp1-/-;hTDP1 cells + 20 nM CPT, ATP luminescence, 48 h; Potency, µM (doses to about 46.2 µM), without a hit: at the top dose activity change, negative = growth inhibition, hits mostly inhibitors; hit rate 12% among 420,000; further: potency means the concentration at half of the fitted maximal effect; nearly all actives have a fitted effect of over 55% in size
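Chicken DT40 Tdp1-/- cells complemented with human TDP1, 400 cells/well, exposed to compounds plus 20 nM camptothecin for at least 48 h at 37 C; viability read as ATP content by CellTiter-Glo luminescence.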
HT1080 IDH1KD tx = toxicity to HT-1080 IDH1 knockdown cells (counter line); HT-1080 IDH1 knockdown viability, ATP luminescence, 48 h; Potency, µM (highest dose often 46.1 µM), for inactives: top-dose activity, negative = toxicity, actives largely listed as cytotoxic; hit rate 2% among 360,000;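 further: potency means the concentration at half of the fitted maximal effect; 0% = DMSO wells and -100% = cell-free medium wells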
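IDH1KD HT-1080 cells, 750/well, RPMI + 5% FBS; compound pinned after 2 h settling; 48 h, 37 °C; CellTiter-Glo luminescence; % activity normalised to DMSO and no-cell wells; curves fitted, classed by r2 and efficacy.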
HT1080-NT tox = kills 2HG-producing HT-1080-NT fibrosarcoma cells. HT-1080-NT fibrosarcoma viability, CellTiter-Glo ATP luminescence, 48 h. Potency, µM (series often up to 46.1 µM), without a hit: at the highest dose activity, negative = less viability, most hits filed as cytotoxic. hit rate 1.6% among 360,000. AID 686970;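 further: NT is the 2HG producing partner of a matched IDH1 knockdown line; potency means the concentration at half of the fitted maximal effect; 0% = DMSO-treated cells and -100% = media-only wells without cells; nearly all actives have a fitted effect of over 55% in size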
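Viability of the 2HG-overproducing fibrosarcoma line after 48 hours of compound exposure at 37 degrees C was determined by luminescence with CellTiter-Glo, and concentration-effect curves were then fitted and categorized.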
uPA surface inh = cell surface uPA generation inhibition; Potency, µM (series often up to 38.3 µM), for inactives: at the top dose activity change, negative = inhibition, hits mostly inhibitors; AID 540303; cell surface uPA generation assay, qHTS; hit rate 0.31% among 330,000; active means well fitted inhibition curve with a large enough effect; inconclusive means small, poorly fitted or top-dose-only effect; inactive means no such curve, though single readings can be large or run the other way; tested in mouse RAW 264.7 cells; further: potency means the concentration at half of the fitted maximal effect; nearly all actives have a fitted effect of over 55% in size
TDP1 cell noCPT = qHTS for Inhibitors of human tyrosyl-DNA phosphodiesterase 1 (TDP1): qHTS in cells in absence of CPT; DT40 Tdp1-/- hTDP1 cells, no CPT, ATP luminescence, 48 h; Potency, µM (top dose mostly 46.2 µM), for inactives: at the top dose activity change, negative = growth inhibition, most hits filed as inhibitors; hit rate 15% among 420,000; further: potency means the concentration at half of the fitted maximal effect; nearly all actives have a fitted effect of over 55% in size
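Stably hTDP1-transfected Tdp1-null chicken DT40 cells were treated with library compounds minus camptothecin and grown for at least 48 hr at 37 °C, after which cellular ATP was quantified by luminescence.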
IL1B secr inh = inflammasome signaling inhibition, IL-1 beta readout | THP-1 LPS/ATP IL-1B secretion, AlphaLISA, 16 h; active compounds read low | activity change, % at 57.5 µM | hit rate 4.7% among 360,000; in the data active means activity change below about -50%; inconclusive means mostly about -30% to -49%
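THP-1 cells pretreated 1 hr with compounds (up to 57.5 uM final), then stimulated with LPS (250 ng/mL final) plus ATP (1.25 mM final); secreted IL-1B measured by AlphaLISA after 16 hr, decreased signal indicating inhibition.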
An asterisk follows results filed as active; ? = inconclusive; . = no result given; ! = not confirmed by another sample; [ ] = another dose, or the depositor's remark. Unless noted, the call rests on the fitted dose curve; in most records, active means well fitted curve in the direction sought with a large enough effect; inconclusive means small, poorly fitted or top-dose-only effect, or another doubt; inactive means no such curve, though single readings can be large; an effect the other way counts as inactive or inconclusive. Unless noted, on the % scale 0 is the no-effect control and ±100 the full control effect.

SMILES	DT40 TDP1 CPT	HT1080 IDH1KD tx	HT1080-NT tox	uPA surface inh	TDP1 cell noCPT	IL1B secr inh
Cc1ccc(N2CC(NC(=O)CCc3ccccc3)CC2=O)cc1C (stereo not drawn)	-5%	.	.	.	-21%	.
COc1cccc(-c2nnc3sc(-c4ccccn4)nn23)c1	?	-5%	2%	-8%	23µM*	0
COc1ccc(C2C3=C(Nc4ncnn42)c2ccccc2CCC3)cc1 (stereo not drawn)	0%	-2%	-5%	4%	-25%	-1
O=C(/C=C/c1ccccc1)Oc1cccc2cccnc12	?	3%	11%	-4%	8.2µM*	-2
COc1ccc(NS(=O)(=O)c2cc(NC(=O)C3=NN(c4ccccc4)C(=O)CC3)ccc2C)cc1	?	-27%	-2%	-1%	-27%	8
COc1ccc(NC(=O)c2sc3nc(C)c(C(=O)Nc4ccc(C)cc4C)c(-c4ccc(Cl)cc4)c3c2N)cc1	-4%	.	.	.	-6%	.
Cc1ccc(NC(=S)NNC(=S)Nc2ccc(C)cc2)cc1	6.5µM*	8%	13%	-5%	2.3µM*	-1
Cc1ccccc1-n1ncc2c([N+](=O)[O-])cc([N+](=O)[O-])cc21	26µM*	?	?	-8%	21µM*	0
CCOC(=O)c1cc2cc(OCc3ccccc3)ccc2nc1C	-19%	2%	1%	-2%	-25%	-13
COc1ccc(/C=C(\C#N)c2nc(-c3cc(Cl)ccc3OC)cs2)cc1	-16%	.	.	.	-17%	.
CC(C)Oc1ccc(F)cc1-c1cc(C(=O)Nc2ccc(C(C)(C)C)cc2)[nH]n1	6.5µM*	18µM*	23µM*	.	3.3µM*	15
CCOC(=O)c1sc(=S)n(C)c1NC(=O)c1ccccc1	?	6%	2%	1%	21µM*	15
Cc1ccc2nccnc2c1	3.5µM*	.	.	.	3.2µM*	.
COC(=O)N1CCC2(CCN(C(=O)Nc3ccc(OC)cc3)CC2)CC1	6%	.	.	.	-13%	.
COc1ccccc1-c1cc(NC(=O)COc2ccccc2Cl)n(-c2ccccc2)n1	-24%	.	.	.	-21%	.
COC(=O)C1=C(C)N(CC2CC2)C(=NCc2cccc(C(F)(F)F)c2)N[C@H]1c1ccccc1	10µM*	-7%	-19%	-6%	12µM*	-58*
O=C(CSc1cccc[n+]1[O-])c1ccccc1Br	3.7µM*	?	?	0%	5.2µM*	-29
COc1ccc(/C=C/C(=O)NCc2ccccn2)cc1OC	-9%	-1%	2%	5%	-3%	-73*
CCCCCCn1c(SCCCC)nc2c1c(=O)[nH]c(=O)n2C	-13%	-4%	2%	2%	?	3
COc1cc(OC)cc(C2=Cc3ccc(OC)cc3C(CC(C)=O)N2c2ccc(C#CCCO)cc2)c1 (stereo not drawn)	?	?	?	.	21µM*	-7
O=C(/C=C/c1ccccc1Cl)NC1CCS(=O)(=O)C1 (stereo not drawn)	21µM*	6%	7%	3%	18µM*	46
CCC(=O)N(Cc1ccc(C)cc1)Cc1cc2cc3c(cc2[nH]c1=O)OCO3	-27%	-15%	5%	.	-27%	0
COc1ccccc1NC(=O)CN1CCN(C2c3ccccc3-c3ccccc32)CC1	18µM*	?	?	7%	21µM*	16
COc1ccc(C(=O)/C=C/c2ccsc2)cc1CSCC(=O)O	9.2µM*	-2%	-8%	-5%	12µM*	-69*
O=C(Nc1cccnc1)C1CCCN(S(=O)(=O)c2cccc3nsnc23)C1 (stereo not drawn)	-27%	-10%	-5%	2%	?	4
SMILES	DT40 TDP1 CPT	HT1080 IDH1KD tx	HT1080-NT tox	uPA surface inh	TDP1 cell noCPT	IL1B secr inh
Cc1cc(C)c2c(=O)[nH][nH]c2n1	?	8%	8%	7%	-27%	11
CCCOc1ccc(F)cc1-c1cc(C(=O)Nc2ccccc2)[nH]n1	1%	27%	10%	.	?	-6
CC1CN(CC(=O)Nc2cc(S(=O)(=O)N3CCCC3)ccc2Cl)CC(C)O1 (stereo not drawn)	-22%	9%	6%	5%	?	11
NNC(=O)c1sccc1OCc1ccc(F)cc1	7%	2%	3%	-3%	?	32
COc1ccc(C(=O)Nc2ccc(NC(C)=O)cc2)cc1S(=O)(=O)N1CCCCC1C (stereo not drawn)	?	?	?	-19%	?	12
Oc1[nH]c2c(Cl)cc(Cl)cc2c1N=NC(=S)NCC1CCCO1 (stereo not drawn)	3.7µM*	-15%	-8%	-15%	4.6µM*	53
COc1ccc(CCNC(=O)CN(c2ccccc2OC)S(=O)(=O)c2ccc(C)cc2)cc1	21µM*	-11%	-13%	4%	23µM*	-51*
CCN(CC)CCCC(C)Nc1cc(/C=C/c2ccccc2Cl)nc2cc(Cl)ccc12 (stereo not drawn)	0.63µM*	.	.	.	0.89µM*	.
CC(C)CNC(=O)c1ccccc1NC(=O)CCSc1ccccc1	-5%	0%	4%	2%	?	3
Cc1csc(NC(=O)CSc2ccc3nnc(CCNS(=O)(=O)c4ccccc4)n3n2)n1	0%	-6%	6%	0%	?	44
N/C(CCS(=O)(=O)c1ccc(Cl)cc1)=N\OC(=O)c1ccccc1Cl	-20%	?	?	-4%	?	-51*
CCCCNC(=O)C1(C)CCCCN1C(=O)c1ccc2sccc2c1 (stereo not drawn)	?	10%	19%	.	16µM*	11
Cc1cc(C)cc(C(O)c2ncc(-c3ccc4ccccc4c3)[nH]2)c1 (stereo not drawn)	23µM*	?	-9%	.	?	14
CCOc1ccc(C(=O)NCC(=O)OCc2nnc(-c3ccccc3)o2)cc1OCC	-2%	10%	16%[9.24 µM]	-5%	12%	13
Cc1cc(Cl)ccc1OCC(=O)NNC(=O)c1cnccn1	10µM*	?	?	0%	23µM*	2
COc1ccc(OC)c(NC(=O)c2[nH]c(C)c(C(C)=O)c2C)c1	-26%	-4%	-4%	-3%	?	70
CCc1nc(N2CCN(C(=O)CCCl)CC2)c2c3c(sc2n1)CCCC3	?	-12%	-2%	.	?	-21
COc1ccc(OC)c(C2SCCN2S(=O)(=O)c2cccc(C(F)(F)F)c2)c1 (stereo not drawn)	16µM*	-7%	-6%	7%	?	?
N#CC1=C(N)Oc2n[nH]c(-c3cccs3)c2C1C1CCCCC1 (stereo not drawn)	?	-25%	?	-5%	?	-98*
O=c1c2ccccc2oc2cc(C#Cc3ccccn3)ccc12	-2%	15%	23%	-4%	-1%	-5
COc1ccc(N2CCN(C(=O)c3ccc(CSc4ccccc4)cc3)CC2)cc1	-8%	0%	-5%	0%	-26%	8
